In ChEMBL document CHEMBL1157539, “Thousands of chemical starting points for antimalarial lead identification” (Nature, 2010):

test system: Plasmodium falciparum; experiment: GSK_TCMDC: Inhibition of Plasmodium falciparum Dd2 in whole red blood cells, using parasite LDH activity as an index of growth. Test compounds present at 2uM; format: functional

Row | Structure (SMILES) | Inhibition
1 | Cc1ccc(O)c(CN2CCCC(COC(c3ccc(F)cc3)c3ccc(F)cc3)C2)c1 (stereo unspecified) | 98%
2 | CS(=O)(=O)c1ccc(CNCc2ccc(-c3cccc(-c4nc5ccccc5[nH]4)c3)cc2)cc1.O=C(O)C(F)(F)F | 88%
3 | COc1ccc2nccc([C@@H](O)CN3CCC(NS(=O)(=O)c4cc(Br)c(Br)s4)CC3)c2c1 | 36%
4 | CS(=O)(=O)c1ccc(CNCc2cccc(-c3ccc(-c4nc5cc(C(F)(F)F)ccc5[nH]4)cc3)c2)cc1.O=C(O)C(F)(F)F | 96%
5 | CC(=O)Nc1cccc(C(=O)Nc2cccc(-c3csc(-c4nc5ccccc5[nH]4)c3)c2)c1 | 97%
6 | COc1ccc2nccc([C@@H](O)CN3CCC(NCc4nc5cc(F)ccc5o4)CC3)c2c1.O=C(O)C(=O)O | 12%
7 | COc1cc(Cc2cnc(N)nc2N)cc(OCC(C)(C)C(=O)O)c1OC | 0%
8 | COc1cc(CCOc2c(C)nc(N)nc2N)cc(OC)c1OC.Cl | 0%
9 | CCCNCc1ccc(-c2ccc(CNC3Cc4ccccc4C3)cc2)nc1.O=C(O)C(F)(F)F | 32%
10 | O=S(=O)(c1cc(Cl)c(Cl)cc1Cl)N1CCCCC(c2ccc(C(F)(F)F)cc2)=N1 | 99%
11 | CCCCCOc1ccc(N2C(N)=NC(N)=NC2(C)C)cc1.Cl | 0%
12 | CCc1c(C)nc(-n2nc(C)cc2NC(=O)CCc2ccccc2)[nH]c1=O | 97%
13 | CCN(CC)CCOc1ccc(N(Cc2ccc(C(C)(C)C)cc2)C(=O)c2ccc(Cc3ccccc3)cc2)cc1OC.Cl | 73%
14 | Fc1ccc(C(OCC2CCCN(Cc3cccc4cccnc34)C2)c2ccc(F)cc2)cc1 (stereo unspecified) | 97%
15 | Cl.N[C@@H](CCNC1CCN(c2cccc(C(F)(F)F)c2)CC1)Cc1ccc(F)c(F)c1 | 69%
16 | O=C(Nc1ccccc1)N1CCC(CN2CCOC(c3ccccc3)(c3ccccc3)C2)CC1 | 98%
17 | COc1ccc2nccc(N/N=C/c3cccc([N+](=O)[O-])c3)c2c1 | 98%
18 | Cc1nc2nc(N)nc(N)c2c(C)c1Cc1c(Cl)cccc1Cl.Cl | 5%

Row | Structure (SMILES) | Inhibition
19 | N=C(N)NCCCN(Cc1ccccc1)c1ccc(Cl)cc1.O=S(=O)(O)O | 98%
20 | Br.N=c1n(CCN2CCCCC2)c2ccccc2n1CC(=O)c1cccc([N+](=O)[O-])c1 | 0%
21 | N#Cc1ccc(-c2ccc(OCC(O)CN3CCCN(Cc4cccc(O)c4Cl)CC3)cc2)cc1 (stereo unspecified) | 66%
22 | Fc1ccc2[nH]c(-c3ccc(-c4ccc(CNCC5CCCO5)cc4)cc3)nc2c1.O=C(O)C(F)(F)F (stereo unspecified) | 100%
23 | CNC(=O)C1Cc2c([nH]c3ccc(Cl)cc23)C2(CCN(CCc3ccccc3)CC2)N1 (stereo unspecified) | 16%
24 | CCCCCCCN1CCC(NC(=O)Nc2ccnc3ccc(OC)cc23)C(C(=O)OCC)C1.O=C(O)C(=O)O (stereo unspecified) | 73%
25 | Br.CN(CCON1C(=N)N=C(N)NC1(C)C)c1ccccc1 | 93%
26 | N#Cc1ccc2[nH]c(-c3cc(-c4cccc(F)c4)cnc3N)nc2c1.O=C(O)C(F)(F)F | 93%
27 | CC(C)CCN(Cc1cncn1Cc1cccc(C(F)(F)F)c1)C(=O)c1ccccc1C#N | 96%
28 | Br.COc1cc(CCON2C(N)=NC(N)=NC2(C)C)cc(OC)c1OC | 95%
29 | N#CCCN1CCN(Cc2cccc(-c3ccc(-c4nc5ccccc5[nH]4)s3)c2)CC1.O=C(O)C(F)(F)F | 8%
30 | Cc1ccc(Cn2ncc(NC3CCNCC3)c(Cl)c2=O)cc1NC(=O)Nc1ccc(-c2ccccc2)cc1.O=C(O)C(F)(F)F | 61%
31 | c1ccc(CCNc2nc(NCC(c3ccccc3)c3ccccc3)c3nc[nH]c3n2)cc1 | 95%
32 | Nc1c(-c2ccc(C(=O)NCCNCc3ccccc3)cc2)cnn1-c1ccc(C(F)(F)F)cc1.O=C(O)C(F)(F)F | 2%
33 | CN1CCN(CCCN(Cc2csc(-c3ccc(CNCc4ccccc4)cc3)n2)S(=O)(=O)c2cccc3cccnc23)CC1.O=C(O)C(F)(F)F | 32%
34 | Fc1ccc2[nH]c(-c3cccc(-c4ccc(CN5CCN(c6cnccn6)CC5)cc4)c3)nc2c1.O=C(O)C(F)(F)F | 31%
35 | Cc1ccc(Cn2nc(Cl)c(N3CCNCC3)cc2=O)cc1NC(=O)Nc1ccc(-c2ccccc2)cc1.O=C(O)C(F)(F)F | 97%
36 | CCn1cnc2c(N3CCCCS3(=O)=O)cc(C(=O)N[C@@H](Cc3ccccc3)[C@H](O)CNC3CCOCC3)cc21 | 87%
